Assay results from PMC6602471.
Over roughly 1,300 sequences, “log fluorescence intensity” has its median near 8.3; the highest 2% begin near 12. This is one part of a sample in which the highest values are shown more often than they occur.

Biological target: T1, ETS1 (Homo sapiens, UniProt P14921 1-441)
T1 sequence: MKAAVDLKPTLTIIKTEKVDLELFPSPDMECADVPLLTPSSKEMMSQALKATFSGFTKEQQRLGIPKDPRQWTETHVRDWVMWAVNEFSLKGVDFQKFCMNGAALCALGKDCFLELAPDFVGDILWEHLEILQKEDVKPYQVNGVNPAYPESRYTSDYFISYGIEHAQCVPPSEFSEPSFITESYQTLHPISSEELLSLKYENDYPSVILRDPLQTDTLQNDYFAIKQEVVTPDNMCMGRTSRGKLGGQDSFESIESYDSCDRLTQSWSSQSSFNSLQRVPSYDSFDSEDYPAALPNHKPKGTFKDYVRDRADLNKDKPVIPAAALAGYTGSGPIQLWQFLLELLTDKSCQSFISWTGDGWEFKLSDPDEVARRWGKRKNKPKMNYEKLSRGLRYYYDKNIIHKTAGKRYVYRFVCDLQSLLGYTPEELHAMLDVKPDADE
Assay: custom PBM; custom protein-binding microarray; buffer, salt, pH and temperature not stated; high values mean tight binding
Settings: dsDNA, one strand shown

Sequence	binding signal
GCTGCTGCTGTGCATACCCCACCGGATGTGACCCCGGTCTTGATTCGCTTGACGCTGCTG	9.42 log fluorescence intensity
CACTGACTTATATATGCGAATGCACATGAATAGACCGTCTTGATTCGCTTGACGCTGCTG	8.35 log fluorescence intensity
TAAAGGTAAGACGGTTGTGGTAGTTCCGGGTATTAAGTCTTGATTCGCTTGACGCTGCTG	8.54 log fluorescence intensity
CACAATTTTTACAGTAATGGAGCACGCGTAACTCCTGTCTTGATTCGCTTGACGCTGCTG	8.32 log fluorescence intensity
GGAAAAAGGCCCAGGGCAACACCGGAAGTGGGCTTAGTCTTGATTCGCTTGACGCTGCTG	12.2 log fluorescence intensity
GGAAAAAGGCCCAGGGTAACACCGGAAGTGGGCTAAGTCTTGATTCGCTTGACGCTGCTG	12.1 log fluorescence intensity
CAGCATAGGACTTCCTCCCTGAAGCAATTGATAACCGTCTTGATTCGCTTGACGCTGCTG	12.7 log fluorescence intensity
GGAAAAAGGCCCAGGGTAACACCGGATGTGGGCTTAGTCTTGATTCGCTTGACGCTGCTG	11 log fluorescence intensity
CGGAAGTGTCGTAAACTTCGGATATCCGGTTCTTCTGTCTTGATTCGCTTGACGCTGCTG	11.9 log fluorescence intensity
GCTGCTGCGGTGCATAACCCACCGGATGTGACCCCGGTCTTGATTCGCTTGACGCTGCTG	10.4 log fluorescence intensity
GGAAAAAGGGCCAGGGTAACACCGGAAGTGGGCTTAGTCTTGATTCGCTTGACGCTGCTG	12 log fluorescence intensity
GCTGCAGCGGTGCATACCCCACCGGATGTGACCCCGGTCTTGATTCGCTTGACGCTGCTG	10.4 log fluorescence intensity
CGGAAGTGTCGTAAACGTCGGATATCCGGCTCTTCTGTCTTGATTCGCTTGACGCTGCTG	10.7 log fluorescence intensity
TGTCGGGTAAGGGCATGTAGATCACGTGAATGAAAAGTCTTGATTCGCTTGACGCTGCTG	8.41 log fluorescence intensity
GGAAAAAGGCCCAGGGTAACACCGGAAGTGCGCTTAGTCTTGATTCGCTTGACGCTGCTG	11.7 log fluorescence intensity
CTGGGACTTGACCCAACTCTGCCACGTGGGTCGCTTGTCTTGATTCGCTTGACGCTGCTG	8.36 log fluorescence intensity
GGAAAAAGGCTCAGGGTAACACCGGAAGTGGGCTTAGTCTTGATTCGCTTGACGCTGCTG	11.8 log fluorescence intensity
GGAAAAAGGCCCAGGTTAACACCGGAAGTGGGCTTAGTCTTGATTCGCTTGACGCTGCTG	12 log fluorescence intensity
CGGAAGTGTCGTAAACGTCGGATATCCGGTTATTCTGTCTTGATTCGCTTGACGCTGCTG	12.1 log fluorescence intensity
GGAAAAAGGCCCAGGGTAACACCGGAAGTGGGCTTGGTCTTGATTCGCTTGACGCTGCTG	11.8 log fluorescence intensity
CGGAAGTGTCGTAAACGTCGGATATCCGGTTCGTCTGTCTTGATTCGCTTGACGCTGCTG	11.9 log fluorescence intensity

Sequence	binding signal
CGGAAGTGTCGTAAACGACGGATATCCGGTTCTTCTGTCTTGATTCGCTTGACGCTGCTG	12.4 log fluorescence intensity
GCAAAAAGGCCCAGGGTAACACCGGAAGTGGGCTTAGTCTTGATTCGCTTGACGCTGCTG	11.9 log fluorescence intensity
CGAAAAAGGCCCAGGGTAACACCGGAAGTGGGCTTAGTCTTGATTCGCTTGACGCTGCTG	12 log fluorescence intensity
TAAAGGGAAGACGGTTCTGGTAGTTCCGGGTATTAAGTCTTGATTCGCTTGACGCTGCTG	8.63 log fluorescence intensity
GCTGCTGCGGTGCACACCCCACCGGATGTGACCCCGGTCTTGATTCGCTTGACGCTGCTG	10.3 log fluorescence intensity
GGAAATAGGCCCAGGGTAACACCGGAAGTGGGCTTAGTCTTGATTCGCTTGACGCTGCTG	12 log fluorescence intensity
TAAAGCGAAGACGGTTGTGGTAGTTCCGGGTATTAAGTCTTGATTCGCTTGACGCTGCTG	8.48 log fluorescence intensity
CGGAAGTGTCGTAAACGTCGGATATCCGGTTTTTCTGTCTTGATTCGCTTGACGCTGCTG	11.9 log fluorescence intensity
GTGTATAGGATCCCATCGAACACACGTGTTAAAATGGTCTTGATTCGCTTGACGCTGCTG	8.36 log fluorescence intensity
GGAAAAAGGCCCAGCGTAACACCGGAAGTGGGCTTAGTCTTGATTCGCTTGACGCTGCTG	11.9 log fluorescence intensity
CGGAAGTGTCGTAAACGTCGGATATCAGGTTCTTCTGTCTTGATTCGCTTGACGCTGCTG	8.51 log fluorescence intensity
GCTGCTGCGGTGCATACCCCACCAGATGTGACCCCGGTCTTGATTCGCTTGACGCTGCTG	8.36 log fluorescence intensity
TGGAAGTGTCGTAAACGTCGGATATCCGGTTCTTCTGTCTTGATTCGCTTGACGCTGCTG	11.9 log fluorescence intensity
GGATAAAGGCCCAGGGTAACACCGGAAGTGGGCTTAGTCTTGATTCGCTTGACGCTGCTG	11.9 log fluorescence intensity
CGGAAGTGTCGTAAACGTCTGATATCCGGTTCTTCTGTCTTGATTCGCTTGACGCTGCTG	11.8 log fluorescence intensity
GGGTATAGGATCCCATCCAACACACGTGTTAAAATGGTCTTGATTCGCTTGACGCTGCTG	8.44 log fluorescence intensity
CCGAAGTGTCGTAAACGTCGGATATCCGGTTCTTCTGTCTTGATTCGCTTGACGCTGCTG	12 log fluorescence intensity
CTGAAGTGTCGTAAACGTCGGATATCCGGTTCTTCTGTCTTGATTCGCTTGACGCTGCTG	11.8 log fluorescence intensity
GAGCATAGGACTTCTTCCCTGAAGCAATTGATAACCGTCTTGATTCGCTTGACGCTGCTG	8.32 log fluorescence intensity
GGAAAAAGGCACAGGGTAACACCGGAAGTGGGCTTAGTCTTGATTCGCTTGACGCTGCTG	12.1 log fluorescence intensity
CGGAAGCGTCGTAAACGTCGGATATCCGGTTCTTCTGTCTTGATTCGCTTGACGCTGCTG	11.8 log fluorescence intensity

Sequence	binding signal
TGAAAAAGGCCCAGGGTAACACCGGAAGTGGGCTTAGTCTTGATTCGCTTGACGCTGCTG	11.8 log fluorescence intensity
TAAAGGCAAGACGGTTGTGGTAGTTCCGGGTATTAAGTCTTGATTCGCTTGACGCTGCTG	8.32 log fluorescence intensity
CAGCATCGGACTTCTTCCCTGAAGCAATTGATAACCGTCTTGATTCGCTTGACGCTGCTG	8.4 log fluorescence intensity
CGGAAGTGTCGTAAACGTCGCATATCCGGTTCTTCTGTCTTGATTCGCTTGACGCTGCTG	12.2 log fluorescence intensity
GGAAAAAGGCCCCGGGTAACACCGGAAGTGGGCTTAGTCTTGATTCGCTTGACGCTGCTG	12.6 log fluorescence intensity
TCCGGCTACCAGCTTCACCCACTTCAGGCCTTGTAGGTCTTGATTCGCTTGACGCTGCTG	8.4 log fluorescence intensity
CGGAAGTGTCGTAAACGTCGGACATCCGGTTCTTCTGTCTTGATTCGCTTGACGCTGCTG	12.6 log fluorescence intensity
GGAAAAAGGCCCAGGGTAACACCGGAAGTGGGGTTAGTCTTGATTCGCTTGACGCTGCTG	12 log fluorescence intensity
CGGAAGTGTCGTAAACGTCGGATATCCGGTACTTCTGTCTTGATTCGCTTGACGCTGCTG	11.8 log fluorescence intensity
TCCGGCTACCAGCTCCACTCACTTCAGGCCTTGTAGGTCTTGATTCGCTTGACGCTGCTG	8.4 log fluorescence intensity
CTGGGACTTGAACCAACTCTGCCACGTGGGTCGTTTGTCTTGATTCGCTTGACGCTGCTG	8.34 log fluorescence intensity
GGTAAAAGGCCCAGGGTAACACCGGAAGTGGGCTTAGTCTTGATTCGCTTGACGCTGCTG	11.9 log fluorescence intensity
GCTGCTGCGGTGCATACCCCAGCGGATGTGACCCCGGTCTTGATTCGCTTGACGCTGCTG	8.5 log fluorescence intensity
GGAAAAAGGCCCAGGGTGACACCGGAAGTGGGCTTAGTCTTGATTCGCTTGACGCTGCTG	11.8 log fluorescence intensity
CGGAAGTGTCGTAAACGTCGGATATCTGGTTCTTCTGTCTTGATTCGCTTGACGCTGCTG	8.37 log fluorescence intensity
GGAAAAAGGCCCAGGGGAACACCGGAAGTGGGCTTAGTCTTGATTCGCTTGACGCTGCTG	12.1 log fluorescence intensity
GGAAAAAGGCCCACGGTAACACCGGAAGTGGGCTTAGTCTTGATTCGCTTGACGCTGCTG	12.2 log fluorescence intensity
GGAAAAAGGCCCAGGGTAACACCGGAAGTGGGTTTAGTCTTGATTCGCTTGACGCTGCTG	12 log fluorescence intensity
CAGCATAGGACTTCTTCCCTGAACCAATTGATAACCGTCTTGATTCGCTTGACGCTGCTG	8.33 log fluorescence intensity
GGAAAAAGGCCAAGGGTAACACCGGAAGTGGGCTTAGTCTTGATTCGCTTGACGCTGCTG	12 log fluorescence intensity
CGGCAGTGTCGTAAACGTCGGATATCCGGTTCTTCTGTCTTGATTCGCTTGACGCTGCTG	11.7 log fluorescence intensity

Sequence	binding signal
CGGAAGTGTCGTAGACGTCGGATATCCGGTTCTTCTGTCTTGATTCGCTTGACGCTGCTG	11.7 log fluorescence intensity
GGAAAAAGGCCCAGGGTAACACCGGAAGTGGGCATAGTCTTGATTCGCTTGACGCTGCTG	12 log fluorescence intensity
TCCGGCTAACAGCTCCACCCACTTCAGGCCTTGTAGGTCTTGATTCGCTTGACGCTGCTG	8.32 log fluorescence intensity
GCTGCTGTGGTGCATACCCCACCGGATGTGACCCCGGTCTTGATTCGCTTGACGCTGCTG	10.3 log fluorescence intensity
TGTCGGGTAAGGGAATGTAGATCACGTGACTGAAAAGTCTTGATTCGCTTGACGCTGCTG	8.33 log fluorescence intensity
GGAAAAAGGCCCAGGGTAACACCGGAAGTGGGCTCAGTCTTGATTCGCTTGACGCTGCTG	12 log fluorescence intensity
CACAATTTTTACAGTAGTGTAGCACGCGTAACTCCTGTCTTGATTCGCTTGACGCTGCTG	8.33 log fluorescence intensity
GGAAAAAGCCCCAGGGTAACACCGGAAGTGGGCTTAGTCTTGATTCGCTTGACGCTGCTG	12.1 log fluorescence intensity
CAGCATAGGACTTGTTCCCTGAAGCAATTGATAACCGTCTTGATTCGCTTGACGCTGCTG	8.34 log fluorescence intensity
GGAAAAAGGCCCAGGGTAACGCCGGAAGTGGGCTTAGTCTTGATTCGCTTGACGCTGCTG	10.7 log fluorescence intensity
CGGAAGTGTCGCAAACGTCGGATATCCGGTTCTTCTGTCTTGATTCGCTTGACGCTGCTG	12 log fluorescence intensity
GGAACAAGGCCCAGGGTAACACCGGAAGTGGGCTTAGTCTTGATTCGCTTGACGCTGCTG	11.9 log fluorescence intensity
TGTCGGGTAAGGGAATATAGATCACGTGAATGAAAAGTCTTGATTCGCTTGACGCTGCTG	8.36 log fluorescence intensity
GGAAAAAGGCCCAGGGTATCACCGGAAGTGGGCTTAGTCTTGATTCGCTTGACGCTGCTG	11.4 log fluorescence intensity
GGAAAAAGGCCCAGGATAACACCGGAAGTGGGCTTAGTCTTGATTCGCTTGACGCTGCTG	12.2 log fluorescence intensity
GGAAAAAGGCCCAGGGTAACACCGGAACTGGGCTTAGTCTTGATTCGCTTGACGCTGCTG	9.07 log fluorescence intensity
CGGAAGTGTCGTAAACGTCGGATCTCCGGTTCTTCTGTCTTGATTCGCTTGACGCTGCTG	8.47 log fluorescence intensity
GCTGCTGCGGTGCATACCCCACCGGATGTGACCGCGGTCTTGATTCGCTTGACGCTGCTG	10.5 log fluorescence intensity
